Among the data in PubChem BioAssay (Tox21) are Potency and outcome values, retold here.

Each structure is given as a SMILES string. Values joined by “and” are separate entries in the source; they are usually repeats but may differ in a detail not shown here. Equal values may be shown once. Results filed as inconclusive are left out. Some structures have more than one record in an assay (separate samples or runs), and their calls can disagree. Active and inactive are the calls of the source. Unless noted, calls come from the whole dose curve; as a rule, active = well fitted curve in the direction sought with a large enough effect in the repeat runs; inconclusive = weak or mixed curves; inactive = no such curve, though single readings can be large; an effect the other way counts as inactive or inconclusive.

The nature of test [1]: qHTS assay to identify small molecule agonists of the peroxisome proliferator-activated receptor delta (PPARd) signaling pathway - cell viability counter screen (AID 743211). Note: nearly all actives have a fitted effect of over 55% in size. A digest of the protocol: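 PPARd-bla HEK293H cells (3000/well) were pre-incubated 5 h at 37 C, then exposed to compound for 17 h at 37 C. After 2 h with LiveBLAzer substrate, CellTiter-Glo was added to the same wells; luminescence read after 30 min at room temperature.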
(In qHTS, concentration-response curves come from the screen itself.)

The nature of test [2]: qHTS assay to identify small molecule antagonists of the peroxisome proliferator-activated receptor delta (PPARd) signaling pathway - cell viability counter screen (AID 743213). Note: nearly all actives have a fitted effect of over 50% in size. A digest of the protocol: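 PPARd-bla HEK293H cells (3000/well) got compound plus 300 nM L165041 agonist for 17 h at 37 C. Viability in the same wells came from CellTiter-Glo luminescence after 30 min at room temperature.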

Test [3] concerns the target Peroxisome proliferator-activated receptor delta (Homo sapiens) (UniProt Q03181). Nature of the test: qHTS assay to identify small molecule antagonists of the peroxisome proliferator-activated receptor delta (PPARd) signaling pathway (AID 743215; active = well fitted inhibition curve with a large enough effect in the signal ratio in the repeat runs, not every such curve was filed as active; the % refers to the signal ratio;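 note: cells stimulated with agonist L165041 at 300 nM final during compound exposure; series mostly up to about 62 µM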). In a few lines:
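Inhibition of L165041-driven (300 nM final) PPARd signaling is scored in HEK293H UAS-bla cells. Exposure lasts 17 h at 37 C; beta-lactamase activity is then read by FRET substrate fluorescence after 2 h at room temperature.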

For test [4], the target named is Bile acid receptor (Homo sapiens) (UniProt Q96RI1). Nature of the test: qHTS assay to identify small molecule antagonists of the farnesoid-X-receptor (FXR) signaling pathway (AID 743217; active = well fitted inhibition curve with a large enough effect in the signal ratio in the repeat runs, not every such curve was filed as active; the % refers to the signal ratio). In a few lines:
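Antagonist mode against 50 uM (final) chenodeoxycholic acid stimulation in FXR-bla HEK 293T cells, 16 h at 37 °C. Inhibition detected as reduced beta-lactamase activity via LiveBLAzer B/G FRET fluorescence after 2 h at room temperature.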

Test [5] has the same target. The test can be described thus: qHTS assay to identify small molecule agonists of the farnesoid-X-receptor (FXR) signaling pathway (AID 743220; active = well fitted activation curve with a large enough effect in the signal ratio in the repeat runs, not every such curve was filed as active; the % refers to the signal ratio). In a few lines: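 Beta-lactamase reporter under UAS control in GeneBLAzer FXR HEK 293T cells (5000/well) measured with LiveBLAzer FRET substrate after 2 h at room temperature. Compound exposure lasted 16 h at 37C.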
Test [6] in a line: qHTS assay to identify small molecule antagonists of the farnesoid-X-receptor (FXR) signaling pathway - cell viability counter screen (AID 743221; active = well fitted cell-killing curve with a large enough effect in the repeat runs, not every such curve was filed as active; note: nearly all actives have a fitted effect of over 50% in size). In a few lines:
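GeneBLAzer FXR-UAS-bla HEK 293T cells, compound plus chenodeoxycholic acid (50 uM final), 16 h at 37 C. CellTiter-Glo added to the same wells after the beta-lactamase read; luminescence read after 30 min at room temperature as viability.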

The target in test [7] is Vitamin D3 receptor (Homo sapiens) (UniProt P11473). Nature of the test: qHTS assay to identify small molecule agonists of the vitamin D receptor (VDR) signaling pathway (AID 743222; calls by dose curve). A digest of the protocol:
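Quantitative HTS agonist-mode screen: compounds in DMSO were pin-transferred onto VDR-bla cells and incubated 16 h at 37C, 5% CO2. Reporter activity was detected with LiveBLAzer B/G FRET substrate after 2 h at room temperature.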

A short description of test [8]: qHTS assay to identify small molecule agonists of the vitamin D receptor (VDR) signaling pathway - cell viability counter screen (AID 743224). Note: nearly all actives have a fitted effect of over 50% in size. Note: potency is the fitted concentration of half-maximal effect. A digest of the protocol: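 Viability is measured in the same wells as the VDR-bla reporter assay: after 16 h compound treatment and 2 h substrate loading, CellTiter-Glo is added and luminescence read 30 min later.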
Test [9] can be described thus: qHTS assay to identify small molecule antagonists of the vitamin D receptor (VDR) signaling pathway - cell viability counter screen (AID 743225). Note: nearly all actives have a fitted effect of over 50% in size. A digest of the protocol: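 VDR-UAS-bla HEK 293T cells were plated and incubated 4 h at 37C, then dosed with compound plus 3 nM (final) 1-alpha,25-dihydroxyvitamin D3 for 16 h. After the 2 h beta-lactamase read, viability in the same wells was read as CellTiter-Glo luminescence after 30 min at room temperature.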

Test [10] in a line: qHTS assay to identify small molecule agonists of the NFkB signaling pathway (AID 1159509; active = well fitted curve in the direction sought with a large enough effect in the signal ratio in the repeat runs, not every such curve was filed as active; the % refers to the signal ratio; note: series mostly up to about 61 µM). A digest of the protocol:
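NFkB-bla ME-180 cells with a beta-lactamase reporter under an NF-kB response element were plated overnight, treated with compounds in DMSO for 5 hr at 37 C, then loaded with FRET substrate for 1.5 hr at room temperature.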

Test [11] is described as follows: qHTS assay to identify small molecule agonists of the NFkB signaling pathway - cell viability counter screen (AID 1159515; calls by dose curve; note: series mostly up to about 61 µM; nearly all actives have a fitted effect of over 55% in size). A digest of the protocol: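 Multiplexed viability readout: after the 5 hr compound exposure and 1.5 hr FRET substrate step, CellTiter-Glo reagent went into the same NFkB-bla ME-180 wells; ATP luminescence was measured after 30 min at room temperature.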

Test [12] can be described thus: qHTS assay to identify small molecule agonists of the endoplasmic reticulum stress response signaling pathway (AID 1159516; active = well fitted activation curve with a large enough effect in the signal ratio in the repeat runs, not every such curve was filed as active; the % refers to the signal ratio). In a few lines:
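Tox21 10K library screened in quantitative HTS format on ESRE-bla HeLa cells, a beta-lactamase reporter under ER stress response element control; 5 hr treatment, FRET read.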

Test [13] is described as follows: qHTS assay to identify small molecule agonists of the endoplasmic reticulum stress response signaling pathway - cell viability counter screen (AID 1159517; calls by dose curve). A digest of the protocol:
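Luminescence readout: CellTiter-Glo, 30 min RT, same wells as the ESRE-bla reporter read. HeLa ESRE-bla, 1,500 cells/well, o/n 37 C; cpd 5 hr 37 C/5% CO2.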

Test [14] in a line: qHTS assay to identify small molecule antagonists of the retinoid-related orphan receptor gamma (ROR-gamma) signaling pathway - cell viability counter screen (AID 1159520). Note: nearly all actives have a fitted effect of over 50% in size. A digest of the protocol:
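Tet-on ROR gamma CHO cells (1,000/well) were plated 4 hr, given compounds in DMSO for 2 hr at 37 C, then induced with 1 uM final doxycycline for 16 hr. Viability was read as ATP by CellTiter-Glo luminescence after 30 min.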

Test [15] is described as follows: qHTS assay to identify small molecule agonists of the AP-1 signaling pathway - cell viability counter screen (AID 1159525; calls by dose curve; note: nearly all actives have a fitted effect of over 55% in size). A digest of the protocol:
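ME-180 AP-1-bla, 2500 cells/well, Opti-MEM + 0.5% dialyzed FBS; overnight 37 °C; cpd 15-pt titration, 5 h 37 °C; CellTiter-Glo 30 min RT; luminescence read; normalised to TOAB and DMSO controls.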

The nature of test [16]: qHTS assay to identify small molecule agonists of the AP-1 signaling pathway (AID 1159526; calls by dose curve).
Test [17] deals with Peroxisome proliferator-activated receptor delta (Homo sapiens) (UniProt Q03181). Nature of the test: qHTS assay to identify small molecule agonists of the peroxisome proliferator-activated receptor delta (PPARd) signaling pathway (AID 743212; calls by dose curve). In a few lines:
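GeneBLAzer PPARd UAS-bla HEK293H cells (beta-lactamase reporter under UAS control), plated and rested 5 h at 37 C, then exposed to compounds in DMSO at 37 C; LiveBLAzer B/G FRET substrate added, 2 h room temperature, fluorescence read.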

Test [18] has as its target Vitamin D3 receptor (Homo sapiens) (UniProt P11473). Nature of the test: qHTS assay to identify small molecule antagonists of the vitamin D receptor (VDR) signaling pathway (AID 743223; active = well fitted inhibition curve with a large enough effect in the signal ratio in the repeat runs, not every such curve was filed as active; the % refers to the signal ratio). In a few lines:
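VDR-bla cells were treated with compound plus 3 nM final 1alpha,25-dihydroxyvitamin D3 for 16 h at 37C. Beta-lactamase reporter read by B/G FRET substrate fluorescence after 2 h at room temperature. qHTS format.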

Test [19] concerns the target Nuclear receptor ROR-gamma (Homo sapiens) (UniProt P51449). The test can be described thus: qHTS assay to identify small molecule antagonists of the retinoid-related orphan receptor gamma (ROR-gamma) signaling pathway (AID 1159521). A digest of the protocol:
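Tet-on ROR-gamma CHO cells with ROR response element-luciferase reporter; compounds added 2 hr before 1 uM doxycycline induction, then 16 hr at 37 C. Antagonism scored as decreased ONE-Glo luminescence.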

Test [20] in a line: qHTS assay to identify small molecule agonists of the farnesoid-X-receptor (FXR) signaling pathway - cell viability counter screen (AID 743218). Note: nearly all actives have a fitted effect of over 45% in size. A digest of the protocol:
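Cytotoxicity counter-screen run in parallel, same wells: FXR-UAS-bla HEK 293T cells dosed 16 h at 37 C, viability read by CellTiter-Glo luminescence after 30 min at room temperature.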

Chain of Peroxisome proliferator-activated receptor delta (Homo sapiens) (Q03181 whole entry, looked up): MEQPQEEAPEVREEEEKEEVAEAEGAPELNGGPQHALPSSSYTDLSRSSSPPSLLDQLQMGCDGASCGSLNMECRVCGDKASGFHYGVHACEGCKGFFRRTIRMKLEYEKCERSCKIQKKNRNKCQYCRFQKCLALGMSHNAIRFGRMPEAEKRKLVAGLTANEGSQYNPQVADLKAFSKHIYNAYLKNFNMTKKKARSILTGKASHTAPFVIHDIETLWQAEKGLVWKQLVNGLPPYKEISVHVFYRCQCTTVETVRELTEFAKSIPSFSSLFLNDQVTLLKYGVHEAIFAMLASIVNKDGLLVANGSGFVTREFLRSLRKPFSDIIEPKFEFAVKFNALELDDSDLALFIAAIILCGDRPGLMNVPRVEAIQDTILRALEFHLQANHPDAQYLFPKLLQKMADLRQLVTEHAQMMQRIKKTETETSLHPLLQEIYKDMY
Chain of Vitamin D3 receptor (Homo sapiens) (P11473 whole entry, looked up): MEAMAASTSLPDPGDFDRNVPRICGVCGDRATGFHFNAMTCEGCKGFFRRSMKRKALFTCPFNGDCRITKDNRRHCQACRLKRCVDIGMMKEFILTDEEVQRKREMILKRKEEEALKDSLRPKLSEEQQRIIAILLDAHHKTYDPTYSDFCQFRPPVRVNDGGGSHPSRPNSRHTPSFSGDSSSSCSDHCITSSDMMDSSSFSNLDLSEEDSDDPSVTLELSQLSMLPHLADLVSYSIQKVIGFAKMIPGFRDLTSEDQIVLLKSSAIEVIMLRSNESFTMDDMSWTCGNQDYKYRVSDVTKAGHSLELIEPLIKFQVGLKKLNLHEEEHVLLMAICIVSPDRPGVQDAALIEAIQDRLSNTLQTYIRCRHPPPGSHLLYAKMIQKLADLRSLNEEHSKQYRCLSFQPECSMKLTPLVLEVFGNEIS
Chain of Bile acid receptor (Homo sapiens) (Q96RI1 whole entry, looked up): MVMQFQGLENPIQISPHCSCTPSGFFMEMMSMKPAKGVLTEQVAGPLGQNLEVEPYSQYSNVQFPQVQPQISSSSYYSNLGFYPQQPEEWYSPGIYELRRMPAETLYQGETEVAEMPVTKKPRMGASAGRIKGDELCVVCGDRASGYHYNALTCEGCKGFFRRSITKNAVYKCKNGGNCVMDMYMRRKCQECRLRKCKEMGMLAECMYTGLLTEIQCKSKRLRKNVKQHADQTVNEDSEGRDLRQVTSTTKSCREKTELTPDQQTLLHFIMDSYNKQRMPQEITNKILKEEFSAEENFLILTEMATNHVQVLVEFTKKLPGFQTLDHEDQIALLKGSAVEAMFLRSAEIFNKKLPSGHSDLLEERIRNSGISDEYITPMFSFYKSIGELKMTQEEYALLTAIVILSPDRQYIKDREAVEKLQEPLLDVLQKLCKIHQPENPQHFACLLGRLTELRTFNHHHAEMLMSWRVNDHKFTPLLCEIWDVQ

On to `CNC(=O)Oc1cccc2c1OC(C)(C)O2`, for which the Potency entry in test [1], in [2], in test [3], in test [4], in test [6] and in test [8] was “inactive” throughout. Also, the Potency result in test [9], in test [11], in [13], in [14] and in [15] was “inactive” throughout. For the same molecule, the call in test [5], in [7], in test [10], in test [12] and in test [16] was inactive.

On to `O=C(NC(=O)c1c(F)cccc1F)Nc1ccc(Cl)cc1`, for which the Potency result in test [1], in [17], in test [2], in test [4], in test [6] and in [8] was “inactive” each time. Besides, the Potency result in test [9], in test [11], in [13], in test [14], in test [19] and in test [15] was “inactive” throughout. Also, the result in test [5], in test [7], in [18], in test [10] and in test [16] was inactive.

Turning to `C=CCc1ccc2c(c1)OCO2`, the Potency result in [1], in [2], in test [20], in test [6], in [8] and in [11] was “inactive” throughout. Further, the Potency result in test [13], in test [14], in test [19] and in test [15] was “inactive” each time. For the same molecule, the molecule was called inactive in test [7], in [18], in test [10], in test [12] and in [16].

Regarding `Nc1ccc(Cl)cc1N`, the Potency entry in test [1], in test [2], in [20], in test [6], in [9] and in test [11] was “inactive” each time. Moreover, the Potency entry in test [13], in test [14], in [19] and in test [15] was “inactive” in each case. Further, the Potency entry in test [8] was “inactive and 43.6 µM (active)”. For the same molecule, the result in test [12] and in test [16] was inactive.

In the case of `CN(C)c1ccc(C(=O)c2ccc(N(C)C)cc2)cc1`, the Potency entry in test [2], in [6], in test [8], in [9], in test [11] and in [13] was “inactive” throughout. Also, the Potency entry in test [14], in test [19] and in test [15] was “inactive” in each case. The molecule was called inactive in test [5], in test [7], in test [12] and in test [16].

With `c1ccc(P(c2ccccc2)c2ccccc2)cc1`, the Potency result in test [1], in test [17], in test [2], in test [3], in [20] and in [6] was “inactive” throughout. Moreover, the Potency result in test [8], in [9], in [11], in test [13], in [14] and in [19] was “inactive” throughout. For the same molecule, in [15], the Potency entry is “inactive”. The outcome in test [7], in test [18] and in [16] was inactive.
